Results filed as inconclusive are left out. Activity calls are given as the source filed them. The call rests on the fitted dose curve; in most records, active means well fitted curve in the direction sought with a large enough effect; inconclusive means small, poorly fitted or top-dose-only effect, or another doubt; inactive means no such curve, though single readings can be large or run the other way.

Here are results for nine compounds from PubChem BioAssay AID2061310 (National Center for Advancing Translational Sciences (NCATS), 2025).

The target of this assay is Retinal dehydrogenase 2 (Homo sapiens) (UniProt O94788). Briefly: qHTS for Inhibitors of the Aldehyde Dehydrogenase Family (ALDH1A2) Validation screens. To be noted: fluorescence read-out; Potency: ALDH1A2 inhibition qHTS validation; series mostly up to 49.8 µM; activity, negative = inhibition: at the top concentration. (qHTS replaces the single test concentration by a dilution series.)
With `CC(C)(C)c1ccc(S(=O)(=O)/C=C/C#N)cc1`, the Potency is 2.82 µM (active).
For `Cc1ccc(C(=O)Nc2cccc(C(=O)O)c2)cc1`, the “activity, negative = inhibition” value is -31.7% (inactive).
On the same count and under the same terms, the same measure for `O=C(OC1C[C@@H]2CC3C[C@H](C1)N2CC3=O)c1c[nH]c2ccccc12` (some centres undefined): 17.5% (inactive); for `CCOc1ccc(-c2cc(C(=O)N3CCN(c4ccccn4)CC3)c3ccccc3n2)cc1`: -9.2% (inactive).
Same read-out and setting: the same measure for `N/C(=N\OC(=O)c1ccccc1)c1ccccn1`: 15.7% (inactive); for `CCOC(=O)CSc1nc2c(sc3ccccc32)c(=O)n1CCCN1CCCC1`: 0.849% [at 44.5 µM] (inactive).
With `CC(C)N(CCC(=O)c1ccc2ccccc2c1)Cc1ccccc1`, the Potency was 5.62 µM (active).
`CCCN(CCC)C(=O)Cn1c(=O)n(-c2ccc(C)cc2)c(=O)c2ccc(C(=O)NCc3ccccc3Cl)cc21`: the “activity, negative = inhibition” value is -1.51% (inactive).
On the same count and under the same terms, the same measure for `CCOC(=O)CNS(=O)(=O)c1cc(-c2nnc(Nc3cccc(O)c3)c3ccccc23)ccc1C`: -1.24% (inactive).
